Data published in PubChem BioAssay.
Activity calls are given as the source filed them.

What was measured:
Albumin (Bos taurus) = Albumin (Bos taurus) (UniProt P02769); experiment: compounds binding labelled BSA control protein – biochemical, small-molecule microarray, Alexa647 label, 635/667 nm fluorescence, artefact control for SMM control protein annotation, profiling panel (AID 1118); settings: BSA-A647 binding, fluorescence 635 nm, higher = more signal;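 note: score merges 667 nm emission intensity and signal-to-noise per printed compound spot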
[1] = probe aXIP binding to arrayed compounds – biochemical, NeuroSMM set, 635/667 nm fluorescence, primary screen (AID 1119); settings: small-molecule microarray, higher = more signal, called active from +8 up or from −8 down;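 note: probe is the protein aXip251-270 applied at 1 µg/mL to compound-printed slides; binding of probe to printed compounds measured as 667 nm fluorescence plus signal to noise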
[2] = probe aNOTCH3 binding on compound microarray – biochemical, small-molecule microarray, 635/667 nm fluorescence, primary screen (AID 1120); settings: higher = more signal;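 note: probe is a biotin-tagged antibody raised against NOTCH3 rather than NOTCH3 protein; score merges spot fluorescence near 667 nm with spot signal to noise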
[3] = probe aNOTCH2 binding on compound microarray – biochemical, small-molecule microarray, 635/667 nm fluorescence, primary screen (AID 1121); settings: higher = more signal;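 note: score merges feature fluorescence read at 667 nm with its signal to noise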
[4] = target: Carbonic anhydrase 2 (Homo sapiens) (UniProt P00918); experiment: compounds binding carbonic anhydrase 2 – biochemical, small-molecule microarray, Alexa647-labelled CAII, profiling panel (AID 1122); settings: CAII-A647 binding fluorescence, higher = more signal
[5] = COS7 lysate on small-molecule microarray, probe aHis, 635 nm (AID 1123); settings: COS7 cell lysate, fluorescence, higher = more signal;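 note: z-score combines 667nm fluorescence intensity with signal-to-noise per printed compound spot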
[6] = probe aLAP1 signal on lysate-treated microarray – cell lysate, small-molecule microarray, COS7 lysate, primary screen (AID 1124); settings: probe aLAP1, fluorescence, higher = more signal;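 note: lysate comes from COS7 cells expressing LAP1 and is applied at 0.3 µg/mL; score merges spot fluorescence near 667 nm with signal-to-noise over triplicate slides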
Sam68 (KHDRBS1) = experiment: compounds binding KHDRBS1 protein – biochemical, small-molecule microarray, 635 nm fluorescence, primary screen (AID 1125); settings: higher = more signal;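 note: score merges 667 nm channel intensity with signal to noise over triplicate slides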
[7] = tested on: Chordin-like protein 2 (CHRDL2); experiment: compounds binding chordin-like 2 – biochemical, small-molecule microarray, 635 nm fluorescence, primary screen (AID 1126); settings: fluorescence 635 nm, higher = more signal;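 note: printed compound slides probed with Chrdl2 protein at 4 µg/mL for 1 h at 4 C; score merges 667 nm emission intensity with signal to noise over three replicate slides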
[8] = target: Concanavalin-A (Canavalia ensiformis) (UniProt P02866); experiment: compounds binding concanavalin A lectin – biochemical, small-molecule microarray, Alexa647 label, 635 nm, artefact control for SMM control protein annotation, primary screen (AID 1127); settings: ConA-A647 binding fluorescence, higher = more signal;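 note: z combines 667 nm emission intensity with signal-to-noise across three replicate slides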
[9] = compounds binding Alexa647 anti-His antibody – biochemical, small-molecule microarray, 635 nm fluorescence, artefact control for SMM control protein annotation, primary screen (AID 1128); settings: higher = more signal;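 note: score merges feature fluorescence with signal-to-noise for each printed compound spot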
[10] = tested on: Human papillomavirus type 1a E7 protein (residues 1-88); experiment: HPV1a E7 small-molecule binders, primary screen, biochemical, small-molecule microarray, residues 1-88, 635 nm (AID 1129); settings: small-molecule microarray binding, fluorescence 635 nm; higher = more signal
[11] = target: Focal adhesion kinase 1 (Homo sapiens) (UniProt Q05397); experiment: PTK2 protein binding on printed compound slides – biochemical, small-molecule microarray, 635/667 nm fluorescence, BSA, DTT, primary screen (AID 1130); settings: 635 nm fluorescence, higher = more signal;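 note: composite of spot emission at 667 nm and signal to noise over triplicate slides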
[12] = tested on: Fibrinogen (Alexa647-labelled); experiment: Alexa647-fibrinogen binding to printed small molecules – biochemical, small-molecule microarray, 635/667 nm fluorescence, artefact control for SMM control-protein annotation, profiling panel (AID 1131); settings: fibrinogen-A647 binding fluorescence, higher = more signal;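 note: z-score merges 667 nm fluorescence with per-spot signal-to-noise over triplicate slides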
[13] = target: Follistatin (Homo sapiens) (UniProt P19883); experiment: FST protein binding to printed compounds – biochemical, small-molecule microarray, 635/667 nm fluorescence, primary screen (AID 1132); settings: 635 nm fluorescence, higher = more signal
[14] = target: Fibroblast growth factor 2 (Homo sapiens) (UniProt P09038); experiment: basic fibroblast growth factor binding to printed compounds – biochemical, small-molecule microarray, 635/667 nm fluorescence, primary screen (AID 1133); settings: FGF2, fluorescence 635/667, higher = more signal
[15] = JC-1 mitochondrial potential readout, lung cancer cells – cell-based, A549, JC-1 fluorescence, basal, 24 h, 100 nL, profiling panel (AID 1138); settings: higher = more signal;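 note: A549 lung adenocarcinoma cells under basal conditions with no added stimulus; test concentration not given here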
Lefty1 = Lefty1 protein binding to printed compounds – biochemical, small-molecule microarray, 635/667 nm fluorescence, primary screen (AID 1139); settings: fluorescence 635/667, higher = more signal
[16] = tested on: wheat germ agglutinin (Triticum aestivum), Alexa647-labelled; experiment: Alexa647-WGA lectin binding to printed small molecules – biochemical, small-molecule microarray, 635/667 nm fluorescence, artefact control for SMM control-protein annotation, profiling panel (AID 1140); settings: WGA-A647 binding, 635 nm fluorescence, higher = more signal;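 note: score merges 667 nm feature emission with signal to noise over triplicate slides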
[17] = target: Luciferin 4-monooxygenase (Photinus pyralis) (UniProt P08659); experiment: inhibition of purified Photinus pyralis luciferase – biochemical, luminescence, purified enzyme, 2006 set, primary screen (AID 1141); settings: purified firefly luciferase, SteadyGlo luminescence, 30 min; higher = more signal, called active from +8 up or from −8 down;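 note: cell-free assay with purified firefly luciferase at 100 ng per well in PBS; test concentration not given here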
Chain of Luciferin 4-monooxygenase (Photinus pyralis) (P08659 whole entry, looked up): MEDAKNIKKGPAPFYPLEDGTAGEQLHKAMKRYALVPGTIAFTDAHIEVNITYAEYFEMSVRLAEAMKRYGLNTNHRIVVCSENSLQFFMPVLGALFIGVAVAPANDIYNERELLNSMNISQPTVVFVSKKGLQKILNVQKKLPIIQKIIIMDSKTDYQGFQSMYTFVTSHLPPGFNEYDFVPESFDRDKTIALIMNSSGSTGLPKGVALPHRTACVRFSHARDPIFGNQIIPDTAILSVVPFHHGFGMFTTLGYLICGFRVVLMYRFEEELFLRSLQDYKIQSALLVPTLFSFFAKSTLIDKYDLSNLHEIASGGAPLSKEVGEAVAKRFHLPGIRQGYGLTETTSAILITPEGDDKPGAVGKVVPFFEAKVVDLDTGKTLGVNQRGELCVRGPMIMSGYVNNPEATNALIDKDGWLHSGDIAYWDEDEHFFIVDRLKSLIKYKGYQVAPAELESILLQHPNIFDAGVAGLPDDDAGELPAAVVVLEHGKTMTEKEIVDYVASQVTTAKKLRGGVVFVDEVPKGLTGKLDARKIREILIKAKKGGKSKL

Chain of Follistatin (Homo sapiens) (P19883 whole entry, looked up): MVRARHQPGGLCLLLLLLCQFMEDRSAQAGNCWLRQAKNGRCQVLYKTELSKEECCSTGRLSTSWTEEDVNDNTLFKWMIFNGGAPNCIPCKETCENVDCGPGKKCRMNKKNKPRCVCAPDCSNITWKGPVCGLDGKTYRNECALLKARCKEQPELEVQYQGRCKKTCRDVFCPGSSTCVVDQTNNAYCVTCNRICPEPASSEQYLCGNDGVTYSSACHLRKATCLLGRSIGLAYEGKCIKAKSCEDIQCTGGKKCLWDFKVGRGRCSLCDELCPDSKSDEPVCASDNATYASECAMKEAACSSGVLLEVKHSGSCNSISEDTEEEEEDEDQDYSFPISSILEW
Chain of Albumin (Bos taurus) (P02769 whole entry, looked up): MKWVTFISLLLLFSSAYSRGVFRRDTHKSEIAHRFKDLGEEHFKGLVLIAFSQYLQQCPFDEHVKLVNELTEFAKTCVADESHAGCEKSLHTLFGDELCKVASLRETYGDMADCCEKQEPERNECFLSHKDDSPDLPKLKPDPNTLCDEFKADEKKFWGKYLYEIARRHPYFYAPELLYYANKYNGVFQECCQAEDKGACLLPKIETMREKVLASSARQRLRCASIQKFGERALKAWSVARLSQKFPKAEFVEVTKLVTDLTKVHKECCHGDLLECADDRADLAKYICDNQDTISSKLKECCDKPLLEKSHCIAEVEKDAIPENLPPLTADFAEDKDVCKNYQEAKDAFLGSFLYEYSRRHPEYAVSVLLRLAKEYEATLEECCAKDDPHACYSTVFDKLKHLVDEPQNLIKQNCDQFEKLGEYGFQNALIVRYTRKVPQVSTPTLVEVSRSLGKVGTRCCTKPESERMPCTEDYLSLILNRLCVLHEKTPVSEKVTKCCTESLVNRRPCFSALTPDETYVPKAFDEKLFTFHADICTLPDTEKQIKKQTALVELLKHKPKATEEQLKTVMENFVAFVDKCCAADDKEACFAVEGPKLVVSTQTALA
Chain of Concanavalin-A (Canavalia ensiformis) (P02866 whole entry, looked up): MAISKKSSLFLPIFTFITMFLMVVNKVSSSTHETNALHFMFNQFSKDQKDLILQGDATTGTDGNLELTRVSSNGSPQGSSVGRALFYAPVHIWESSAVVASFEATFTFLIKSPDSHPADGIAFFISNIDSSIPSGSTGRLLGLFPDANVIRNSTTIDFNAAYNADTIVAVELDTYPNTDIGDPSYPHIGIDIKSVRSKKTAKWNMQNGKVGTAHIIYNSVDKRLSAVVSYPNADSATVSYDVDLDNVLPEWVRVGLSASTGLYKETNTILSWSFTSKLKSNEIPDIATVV
Chain of Focal adhesion kinase 1 (Homo sapiens) (Q05397 whole entry, looked up): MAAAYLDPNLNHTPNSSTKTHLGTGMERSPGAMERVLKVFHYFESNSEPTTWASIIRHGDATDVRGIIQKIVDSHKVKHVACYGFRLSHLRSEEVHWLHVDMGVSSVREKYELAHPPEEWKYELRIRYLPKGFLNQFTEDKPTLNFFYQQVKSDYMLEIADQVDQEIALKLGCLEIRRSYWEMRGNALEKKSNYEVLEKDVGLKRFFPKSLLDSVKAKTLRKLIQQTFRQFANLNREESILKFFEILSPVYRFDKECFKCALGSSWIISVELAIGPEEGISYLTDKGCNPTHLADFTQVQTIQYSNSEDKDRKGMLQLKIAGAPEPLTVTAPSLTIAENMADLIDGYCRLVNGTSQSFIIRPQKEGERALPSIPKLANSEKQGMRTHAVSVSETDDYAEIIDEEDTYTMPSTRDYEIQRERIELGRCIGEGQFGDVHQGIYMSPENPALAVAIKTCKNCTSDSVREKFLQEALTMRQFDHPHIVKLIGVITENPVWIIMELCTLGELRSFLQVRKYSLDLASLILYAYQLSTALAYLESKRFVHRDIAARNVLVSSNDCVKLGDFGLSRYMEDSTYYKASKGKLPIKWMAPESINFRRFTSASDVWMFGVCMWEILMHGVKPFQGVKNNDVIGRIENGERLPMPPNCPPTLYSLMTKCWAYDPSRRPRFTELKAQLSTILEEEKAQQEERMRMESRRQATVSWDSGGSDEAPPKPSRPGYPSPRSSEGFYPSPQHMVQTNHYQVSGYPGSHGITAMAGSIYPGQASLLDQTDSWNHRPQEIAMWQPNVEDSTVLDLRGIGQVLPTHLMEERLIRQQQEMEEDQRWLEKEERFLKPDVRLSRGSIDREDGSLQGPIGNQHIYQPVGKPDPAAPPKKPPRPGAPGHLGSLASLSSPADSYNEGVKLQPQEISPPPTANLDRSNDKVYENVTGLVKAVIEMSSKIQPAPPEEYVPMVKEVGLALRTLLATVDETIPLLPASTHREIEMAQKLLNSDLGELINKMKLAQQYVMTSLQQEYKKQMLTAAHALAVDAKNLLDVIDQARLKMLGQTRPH
Chain of Fibroblast growth factor 2 (Homo sapiens) (P09038 whole entry, looked up): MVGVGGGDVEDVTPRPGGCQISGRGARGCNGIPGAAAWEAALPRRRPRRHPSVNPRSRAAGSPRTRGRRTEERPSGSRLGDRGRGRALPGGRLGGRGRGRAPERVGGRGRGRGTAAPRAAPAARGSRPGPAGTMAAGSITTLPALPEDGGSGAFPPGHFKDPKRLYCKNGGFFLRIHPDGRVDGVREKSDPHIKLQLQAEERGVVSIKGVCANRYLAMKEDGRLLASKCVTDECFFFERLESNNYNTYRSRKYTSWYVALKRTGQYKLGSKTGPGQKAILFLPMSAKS

Compound	composite z-score (Albumin (Bos taurus))	composite Z-score [1]	composite z-score [2]	composite z-score [3]	composite z-score [4]	composite z-score [5]	composite z-score [6]	composite z-score (Sam68 (KHDRBS1))	composite z-score [7]	composite z-score [8]	composite z-score [9]	composite z-score [10]	composite z-score [11]	composite z-score [12]	composite z-score [13]	composite z-score [14]	z-score [15]	composite z-score (Lefty1)	composite z-score [16]	z-score [17]
COCCOC(=O)N1C(=O)[C@@]2(c3cc(C#Cc4ccc(OC)cc4)ccc31)[C@H](C(=O)Nc1nc3ccccc3s1)[C@H]1C(=O)O[C@H](c3ccccc3)[C@H](c3ccccc3)N1[C@@H]2c1ccccc1OCCO	0.545	-0.331 (inactive)	0.124	0.159	0.547	0.874	0.304	0.997	0.649	1.11	0.484	1.05	0.0699	0.922	1.32	1.04	-1.75	0.973	0.883	-1.76 (inactive)
COC(=O)C1(CC(C)C)C=C2C(=C(C(C)C)C(=O)C2C)CN1 (stereo not given)	-0.597	0.116 (inactive)	-0.0043	-0.119	0.539	0.0678	-0.463	-0.923	-0.699	-2.07	0.928	-1.05	0.208	-0.653	-1.04	-0.688	0.44	-0.746	0.323	1.66 (inactive)
CN1C=C(C(=O)OCCS(C)(=O)=O)C(C(=O)OCCS(C)(=O)=O)=CC(CCCO)=CC1c1ccc(CN2CCCC2)cc1 (stereo not given)	0.676	0.48 (inactive)	0.405	-0.146	0.746	1.87	-0.197	1.3	0.369	0.907	1.29	1.26	0.666	0.894	1.06	0.546	3.43	1.23	0.837	-2.16 (inactive)
COCCOC(=O)N1C(=O)[C@@]2(c3cc(C#Cc4ccc(OC)cc4)ccc31)[C@H](c1ccc(OCCO)cc1)N1[C@H](c3ccccc3)[C@H](c3ccccc3)OC(=O)[C@H]1[C@@H]2C(=O)N1CCCCCCC1	0.807	1.44 (inactive)	1.29	0.177	0.4	2.92	1.23	1.25	1.31	0.927	-0.252	1.2	1.4	0.636	1.36	1.24	-0.625	1.36	1.01	-2.14 (inactive)
Cc1ccc(F)cc1S(=O)(=O)N[C@@H]1CCN(Cc2ccc3[nH]ccc3c2)C1	-0.213	0.688 (inactive)	0.128	-0.176	0.713	0.95	-0.126	0.605	0.651	0.463	0.426	0.479	-0.105	-0.0254	1.06	0.561	0.316	0.543	0.0689	0.175 (inactive)
C=C(COC)/C(=C/C[C@@H](OC(C)=O)c1ccccc1OCCO)c1cc(C(=O)OC)ccc1OC	0.27	1.02 (inactive)	0.213	-0.122	0.388	0.283	0.0845	0.844	-0.183	0.369	2.21	0.461	-0.102	-0.325	0.569	0.36	1.75	0.624	0.344	-1.47 (inactive)
COC(=O)[C@@]1(Cc2ccc(OC)cc2)[C@@H]2[C@@H](CC(=O)[C@H]2CC(=O)C(=O)N2CCCC2)CN1C(=O)c1ccccc1	0.979	-0.766 (inactive)	1.75	1	0.856	3.45	0.921	1.09	0.251	1.18	2.96	1.27	0.888	1	0.713	-0.256	0.483	-0.265	1.47	0.596 (inactive)
COC(=O)[C@@]1(Cc2ccc(F)cc2)[C@H]2c3cc(C(=O)N(C)C)n(CCO)c3C[C@H]2CN1C(=O)c1ccccc1	1.13	-0.551 (inactive)	-0.0448	0.0746	0.861	1.97	1.21	-0.206	-0.437	-0.0249	2.78	0.889	0.991	0.797	-0.409	-0.566	-0.0423	-0.483	0.718	-0.683 (inactive)
O=C1O[C@@H](c2ccccc2)[C@@H](c2ccccc2)N2[C@@H](c3ccc(OCCO)cc3)[C@]3(C(=O)Nc4ccc(C#CCCO)cc43)[C@@H](C(=O)Nc3nc4ccccc4s3)[C@H]12	0.844	1.09 (inactive)	0.289	-0.148	0.458	1.48	0.426	1.3	0.324	1.09	0.324	1.13	0.256	0.978	1.4	0.474	-2.19	0.502	0.468	-0.7 (inactive)
O=C1c2ccccc2[C@](Cc2ccccc2I)(C(=O)O)[C@H](c2ccc(CO)cc2)N1Cc1ccccc1	0.48	0.929 (inactive)	-0.123	-0.112	0.729	1.25	1.05	1.25	-0.813	1.02	0.729	0.0602	2.7	0.303	-0.584	-0.42	0.068	-0.827	0.471	-0.443 (inactive)
